PubChem BioAssay (NCI)
About 83,000 compounds went through this panel and 20% of them were active in at least one assay; those are over-represented in the sample as a whole.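 Single-dose data. Exposure time 48 hours. Values below 10 considered active.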 Unmarked numbers belong to inactive results. Activity calls are given as the source filed them.

Test system: NCI-H23 lung
Test: NCI-60 one-dose screen, 48 h (100 = growth as untreated, 0 = no growth, -100 = all killed)
Conditions: 10 µM

Going from `Oc1ccc(/C=N/N=C2c3ccccc3-c3ccccc32)c(O)c1` to `Cc1cccc(N=Cc2ccccc2O)c1C`, the growth rises from 70.2% to 94.8%.

Compared with `COc1cccc(C2C(C#N)=C(N)Oc3cc(N)ccc32)c1` (configuration not stated), `Clc1nc2ccc(Br)cc2cc1-c1nc2ccccc2[nH]1` is higher in growth: 37.8% for the first, 90.6% for the second.

Compared with `COc1ccc(C(c2ccc(OCCN(C)C)cc2)c2cc3ccccc3c3ccccc23)cc1` (configuration not stated), `CC(C)c1ccc(C(C)C(=O)N(CC2=C(C(C)c3ccccn3)c3ccccc3C2)C(C)C)cc1` (configuration not stated) is lower in growth: 78.4% for the first, 26.3% for the second.

First: COc1cc2c(cc1NC(=O)C(Cl)Cl)-c1ccc(NC(=O)C(Cl)Cl)cc1C2
Second: COc1cc2cc(Oc3ccc(NC(=O)Nc4ccc(C(F)(F)F)cc4)cc3)c(C)nc2cc1OC
The growth of the first is lower: 48.6% for the first, 79.3% for the second.

`COc1ccc(/C=C/C(=O)C(=O)/C=C/c2ccc(OC)c(OC)c2)cc1OC` gave a growth of 21.6%.

In the case of `CC(=O)N[C@H](C(=O)N[C@@H](CCCNC(=N)N)C(=O)N[C@@H](CCCCN)C(=O)N[C@@H](CCCNC(=N)N)C(=O)NC(C(=O)N[C@@H](CC(C)C)C(=O)N[C@@H](CCCNC(=N)N)C(=O)N[C@@]1(C)CCC/C=C\CCC[C@@](C)(C(=O)N[C@@H](CCCNC(=N)N)C(=O)N[C@@H](CCC(=O)O)C(=O)N[C@@H](CC(C)C)C(=O)N[C@H](C(=O)N[C@@H](CCC(=O)O)C(N)=O)C(C)C)NC(=O)[C@H](CCC(N)=O)NC(=O)[C@H](CC(C)C)NC(=O)[C@H](CC(C)C)NC1=O)[C@@H](C)O)C(C)C` (some centres not stated), the growth is reported as -34.6% (active).
For `CC1OC2CC(=O)OC2C2=C1C(=O)c1c(O)c3c(c(O)c1C2=O)C1CC(O)C3(O)C(C)O1` (configuration not stated), the growth was -34.2% (active).
In the case of `COc1cc(-c2csc(NC(=O)Nc3ccc(Cl)c(C(F)(F)F)c3)n2)cc(OC)c1OC`, the growth is reported as 1.27% (active).
